Screens from PubChem.
mHTT-CaM PPI inh = disrupts binding of mutant huntingtin to calmodulin | P42858 | AlphaScreen His-mHTT/GST-CaM binding, luminescence | inhibition, % at 15 µM | 190,000 tested, 3.6% active | AID 1671202;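 note: 0% = both proteins with DMSO and 100% = one protein alone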
Pf apPOL block = Pf-apPOL DNA polymerase inhibition. 210,000 tested, 0.25% active. inhibition, % at 10 µM. Recombinant Pf-apPOL, molecular beacon fluorescence, 1.5 h
* = called active by the depositor; / = no result given; ! = not confirmed by another sample. A selection: hits, their analogues and other compounds. The true share with any hit is near 3.6%. Cut-off read from the data, not from the text of the source: active = inhibition above about 50%; inactive = the rest.

SMILES | mHTT-CaM PPI inh | Pf apPOL block
CCOC(=O)c1oc2ccc(S(=O)(=O)N3CCc4c(nc[nH]c4=O)C3)cc2c1C | -1 | -6
CCCn1ncc(N2CCC(C(=O)Nc3cc(C)ccc3OC)CC2)cc1=O | 77* | -2
Cc1ccccc1OCC(=O)N1CCC2(CC1)Nc1cccnc1NC2=NC(C)(C)C | 32 | -5
COc1ccc(OC)c(CNC(=O)c2ccc3[nH]c4c(c3c2)CN(C(C)=O)CC4)c1 | 44 | 8
C=CCN1C(=O)C(O)(CC(=O)c2ccc([N+](=O)[O-])cc2)c2ccccc21 (centres undefined) | 16 | -4
CC(=O)Nc1ccc(C2(C(=O)NC(C)c3ccc(F)cc3)CCCCC2)cc1 (centres undefined) | -3 | 4
CNc1nccc(N2CCC(CC(=O)NCCOC)CC2)n1 | -2 | 1
COc1cccc(C(=O)N2CCc3c(c(C(=O)NCc4ccc(F)cc4)nn3C)C2)c1 | 86* | -14
COc1cc([N+](=O)[O-])cc2c1NC(c1ccc(Cl)cc1)C1CC=CC21 (centres undefined) | 38 | 9
O=[N+]([O-])c1cc(CN2CCOCC2)c(O)c2ncccc12 | 100* | -46
Cc1nc([N+](=O)[O-])c2n1CC(c1ccccc1)=NN2c1ccc([N+](=O)[O-])cc1 | 58* | -4
O=C1CCN(CCc2ccccc2)CCN1[C@H](CSc1ccc(Br)cc1)c1ccccc1 | 21 | -4
CCOc1ccc(N(C(=O)Nc2ccccc2C)C2=NCCC2)cc1 | -7 | -4
COc1ccc2[nH]c3c(c2c1)CC(C)NC3=O (centres undefined) | 1 | -3
COc1ccc(S(=O)(=O)N2CCc3ccccc32)cc1 | -33 | -5
COc1cc(S(=O)(=O)n2nnc3ccccc32)ccc1Cl | 88*! | -9
CC1(C)CC(=O)C2=C(C1)Nc1ccccc1N(C(=O)C(F)(F)F)C2c1cccc(O)c1 (centres undefined) | 4 | -8
COc1ccc(C2CC(C3C(=O)c4ccccc4C3=O)=NN2)cc1 (centres undefined) | 100* | -1
Cc1[nH]c2ccccc2c1C(Nc1ccccc1F)c1ccccn1 (centres undefined) | 24 | -13
CC(=O)NC(c1ccc(Cl)cc1)c1cc(Cl)c2cccnc2c1O (centres undefined) | 74* | 8
O=C(NCC#CCN1CCc2ccccc2C1)c1cc2ccccc2[nH]1 | 28 | -6
O=S(=O)(NCc1ccco1)c1ccc2[nH]c3c(c2c1)CCCCC3 | 87* | -4
CCOc1ccccc1NC(=O)N1CCC(c2nc3ccncc3n2C)C1 (centres undefined) | 7 | 0
COc1ccc(OC)c(/C=C2/N=C(c3cc(C)ccc3[N+](=O)[O-])OC2=O)c1 | 4 | -11
CN(CC(=O)N1CCCCCC1)S(=O)(=O)c1ccc2[nH]c3c(c2c1)CCCC3 | 14 | -7
SMILES | mHTT-CaM PPI inh | Pf apPOL block
CCNc1nc(-c2ccccc2)cs1 | / | -12
Cc1ccnc(NC(c2cccc([N+](=O)[O-])c2)c2ccc3cccnc3c2O)c1 (centres undefined) | 100* | -1
Oc1ccc(Cl)cc1Sc1cc(Cl)ccc1O | 98* | /
CCOCCCN1COc2ccc3c(C)c(-c4ccc(OC)cc4)c(=O)oc3c2C1 | -5 | -56
COc1cc(NC(=O)CCOc2ccc(F)cc2)cc(OC)c1OC | / | -9
O=C(O)c1cccc(N2N=C(C(F)(F)F)/C(=C/c3ccc(-c4ccccc4[N+](=O)[O-])o3)C2=O)c1 | 37 | 4
O=C(NCc1cccnc1-c1ccccc1)c1ccc2c(c1)OCO2 | 0 | -10
Cc1ccc(CN2C(=O)/C(=C/C(=O)O)Sc3ccccc32)cc1 | 60* | 28
CC(C(=O)Nc1nc2ccccc2s1)N1C(=O)c2ccccc2C1=O (centres undefined) | 9 | 6
COCCNC(=O)c1cc2c(n1C)CCN(Cc1cccc(OC)c1)C2 | 21 | -1
N#C/C(=C\c1ccccc1[N+](=O)[O-])c1nc(-c2ccc3c(c2)OCO3)cs1 | 9 | -3
COc1ccccc1CNC(=O)CSCc1ccc([N+](=O)[O-])cc1 | 4 | 2
CCCCCCOc1ccc(/C=C2\N=C(C)OC2=O)cc1OC | 12 | -1
COc1ccc2c(c1)N1CCN(c3ccc(C)cc3)CC1C(C(=O)NC1CC1)C2 (centres undefined) | 65* | 2
COc1ccccc1NC(=O)c1csc(-c2ccc(C)n2C)n1 | 7 | -2
CCOc1cccc2cc(C(N)=O)c(=NCc3ccccc3)oc12 | -2 | -1
O=S(=O)(c1ccccc1)C(c1ccccc1)c1ccccc1 | 2 | -2
O=C1Nc2ccc(Br)cc2/C1=C/c1ccc(O)c(O)c1 | 96* | 2
COc1ccc(NC(=O)CN(c2ccc(C)cc2)S(=O)(=O)c2ccc(F)cc2)cc1OC | 5 | 90*
COc1cccc(C(=O)N2CCC3(C2)NCc2ccccc2NC3=NC(C)(C)C)c1OC (centres undefined) | 40 | -8
CCOc1ccc(C2C3=C(CCCC3=O)NC3=C2C(=O)c2ccccc23)cc1 (centres undefined) | 74* | -4
COc1cccc(N2CCN3c4ccccc4CC(C(=O)NC(C)C)C3C2)c1 (centres undefined) | 32 | -2
COc1cc(/C=C2\C(=O)ON=C2C)cc(Cl)c1OCc1ccc(C)cc1 | 95* | 0
Cc1ccccc1NCN1C(=O)S/C(=C\c2ccccc2)C1=O | 53* | 0
COc1ccc(Nc2ncc3c(n2)CCN(Cc2ccc4c(c2)OCCO4)C3)cc1 | 61* | -6
